Data taken from PubChem BioAssay AID1053197 (The Scripps Research Institute Molecular Screening Center, 2014).
Hit rate of the full screen: of about 370,000 compounds, about 2,600 (0.7%) were called active.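 How the source made its calls: active means inhibition above a cutoff: mean of compounds within the control limits plus 3 SD of those (cut at about 17% in these data); inactive means the rest.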 This excerpt belongs to a sample that is enriched for actives.

molecular target: Sialate O-acetylesterase (Homo sapiens) (UniProt Q9HAT2); experiment: human SIAE inhibitors, primary screen, biochemical, fluorescence polarization, FP-Rh probe, 1536-well HTS (AID 1053197); conditions: SIAE FP-Rh probe binding, at 9.66 µM, active compounds read high;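 further: 0% = plate median of compound wells and 100% = probe without SIAE protein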
Sequence (Q9HAT2 whole entry, looked up): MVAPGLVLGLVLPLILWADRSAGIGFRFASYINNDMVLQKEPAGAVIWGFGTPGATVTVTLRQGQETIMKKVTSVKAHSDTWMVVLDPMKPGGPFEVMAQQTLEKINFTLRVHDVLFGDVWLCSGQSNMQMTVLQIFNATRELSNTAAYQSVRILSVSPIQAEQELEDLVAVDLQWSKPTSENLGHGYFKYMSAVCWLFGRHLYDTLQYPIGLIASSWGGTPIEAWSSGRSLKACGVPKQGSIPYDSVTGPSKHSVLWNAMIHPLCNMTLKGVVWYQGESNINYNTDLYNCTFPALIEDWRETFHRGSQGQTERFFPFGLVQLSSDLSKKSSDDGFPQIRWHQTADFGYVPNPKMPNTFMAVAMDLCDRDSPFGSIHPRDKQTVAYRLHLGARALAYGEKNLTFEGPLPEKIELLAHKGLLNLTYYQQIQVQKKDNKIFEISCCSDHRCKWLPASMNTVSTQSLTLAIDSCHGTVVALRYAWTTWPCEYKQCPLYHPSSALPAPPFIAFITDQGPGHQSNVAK

Structure (SMILES) | inhibition
CNS(=O)(=O)c1ccc(NC(=O)Nc2ccc3c(c2)OCO3)cc1 | -0.18% (inactive)
COc1ccc(C2CC(c3cccc(OC)c3)=NN2c2ccc(S(N)(=O)=O)cc2)cc1 (stereo not drawn) | 6.8% (inactive)
COC(=O)C[C@@H]1CC[C@H]2[C@@H](COc3ccc(NS(=O)(=O)CC(F)(F)F)cc3C(=O)N2C)O1 | 8.2% (inactive)
CCOC(=O)C1Sc2[nH]c(=O)sc2C(c2ccc(Cl)cc2)C1C(=O)OCC (stereo not drawn) | 24.7% (active)
COC(=O)c1cccc(Cn2ccc3ccc(-c4ccc5ccn(C(=O)c6ccccc6C)c5c4)cc32)c1 | 12.8% (inactive)
CCN(C(=O)COC(=O)C1CCN(S(=O)(=O)c2ccc(C)c(C)c2)CC1)C1CCS(=O)(=O)C1 (stereo not drawn) | 26.2% (active)
COc1ccc(Cc2nc3ccc(C(=O)N4CCC(N(C)C)C4)cc3o2)cc1 (stereo not drawn) | 18.5% (active)
C=CCn1c(SCC(N)=O)nnc1-c1ccccc1OC | -7.56% (inactive)
O=C(Nc1cccc(Cl)c1)OC1CC2CC1[C@H]1CCCCN1[C@H]2Cc1ccccc1 (stereo partly drawn) | -4.13% (inactive)
CCOC(=O)CC1=CC(=O)Nc2ccccc2N1 | 2.76% (inactive)
CC(NS(=O)(=O)c1ccc(Cl)cc1)C(=O)Nc1ccc2c(c1)OCCO2 (stereo not drawn) | 17.1% (active)
Oc1ccc(N2CCN(C(=S)NCc3ccccc3)CC2)cc1 | 10.2% (inactive)
O=C(NC(=O)c1ccccc1N1CCCCC1)Nc1ccc(Br)cc1 | 2.43% (inactive)
Cc1ccnc(NS(=O)(=O)c2ccc(NC(=O)c3oc4ccccc4c3C)cc2)n1 | -5.42% (inactive)
C=CCN(C)CC#Cc1ccccc1 | 1.7% (inactive)
CN(C)S(=O)(=O)c1cccc(C(=O)N/N=C\c2ccco2)c1 | 1.17% (inactive)
Clc1ccc(-n2c(SC/C=C/c3ccccc3)nnc2-c2ccco2)cc1 | 6.61% (inactive)
Cc1ccc(NC(=O)Cc2cccc(F)c2)c(S(=O)(=O)N2CCOCC2)c1 | -2.62% (inactive)
COC(=O)C1CN(CCc2ccccc2)CCS(=O)(=O)N1Cc1ccc(F)cc1 (stereo not drawn) | 4.17% (inactive)
Cc1ccc(C(=O)C2CCN(CC(=O)NCCC(C)C)CC2)cc1 | 4.25% (inactive)
COc1ccc(-c2cc(C(=O)NC(C(=O)O)C(C)C)c(C)o2)cc1OC (stereo not drawn) | -1.04% (inactive)
Nn1c(SCC(=O)Nc2cccc3ccccc23)nnc1-c1cc(-c2ccc(F)cc2)n[nH]1 | -0.5% (inactive)
C=CCN1C(C(=O)OC)CN(Cc2cn(Cc3ccccc3)nn2)CCS1(=O)=O (stereo not drawn) | 5.02% (inactive)

Structure (SMILES) | inhibition
O=C(N/N=C/c1ccc(O)c2ccccc12)c1cccnc1 | 18.7% (active)
COC(=O)/C(=C1\Oc2ccc(C(C)(C)C)cc2S1)C(F)(F)F | 0.75% (inactive)
N#CC(C(N)=O)=C1CCC2(CC1)OCCCCO2 | -1.29% (inactive)
O=C(NCc1cccs1)C1CCN(S(=O)(=O)c2ccccc2[N+](=O)[O-])CC1 | -0.55% (inactive)
CCN(CC)C(=O)CC[C@@H]1CC[C@]2(CCCN(S(=O)(=O)C3CCCCC3)C2)O1 | 0.62% (inactive)
CCOc1ccc(Cn2c(SCCCCC#N)nc3c2c(=O)n(C)c(=O)n3C)cc1OCC | 25.8% (active)
Cc1ccc(C(=O)CCC(=O)N(C)CC(=O)Nc2c(Cl)cccc2Cl)cc1 | 4.52% (inactive)
Cc1ccc(Cn2cc(CN3[C@@H](CC(C)C)COc4ccc(Cl)cc4S3(=O)=O)nn2)cc1 | 1.1% (inactive)
O=C(c1cccnc1)N1CCN(S(=O)(=O)c2cccs2)CC1 | 4.01% (inactive)
Cc1ccc(-n2c(SCC(=O)Nc3ccc(S(=O)(=O)Nc4nccs4)cc3)nnc2-c2cccnc2)cc1 | -10.3% (inactive)
COc1ccc(CSc2nnc(SCC(=O)Nc3ccccc3C(F)(F)F)s2)cc1 | 2.74% (inactive)
O=C(NC(=S)Nc1cccc(-c2ccc(CO)o2)c1)c1cccs1 | -33.9% (inactive)
NNc1nc2c(Cl)cccc2s1 | 17.2% (active)
CCCCC(CC)CNC(=O)C(=O)C1C(=O)Nc2ccccc21 (stereo not drawn) | 4.38% (inactive)
O=[N+]([O-])c1ccc(N2CCN(c3ccc(F)cc3)CC2)cn1 | 1.56% (inactive)
O=[N+]([O-])c1cc([N+](=O)[O-])c2cccnc2c1O | 0.23% (inactive)
COC(=O)[C@]12C[C@H](CC(=O)N3CCOCC3)C(=O)N(Cc3ccc(Cl)cc3Cl)C1=C[C@H](C(C)C)O[C@@H]2C1CC1 | 7.42% (inactive)
COCC(=O)N[C@@H]1C[C@@H]2O[C@@H](CO)CC[C@@H]2O[C@@H]1CCc1ccc(-c2ccccc2)cc1 | 2.31% (inactive)
CCCCCN1CCCCC(NC(=O)C(C)CCC)C1=O (stereo not drawn) | -1.97% (inactive)
S=C(Nc1ccc(Br)cc1)NC1CCN(Cc2ccccc2)CC1 | 17.1% (active)
CCn1c(=O)n(CC)c2cc(N3CCCC3)c(NC(=O)c3ccccc3Br)cc21 | 17.9% (active)
Cc1c[nH]c2cccc(-c3ccc(Cl)cc3)c12 | 4.94% (inactive)
COC(=O)c1cc(S(=O)(=O)N2CCN(c3ccccc3C)CC2)cn1C | 2.1% (inactive)

Structure (SMILES) | inhibition
COc1ccc(NC(=O)/C(N=Nc2cccc(S(=O)(=O)Nc3ccc(SC(F)F)cc3)c2)=C(\C)O)cc1 | 17.2% (active)
c1csc(-c2nnc(SCc3nc4ccccc4[nH]3)o2)c1 | -0.76% (inactive)
CCc1ccc(NC(=O)C(C)OC(=O)/C=C/c2cccc([N+](=O)[O-])c2)cc1 (stereo not drawn) | -4.1% (inactive)
Cc1ccc2c(c1)C1CN(C)CCC1N2C(=S)Nc1ccc(Cl)cc1Cl (stereo not drawn) | -1.14% (inactive)
O=C(OC12CCCN(C1)/C(=C/c1cccnc1)C2)C1CCCC1 (stereo not drawn) | 9.64% (inactive)
CC(=O)Nc1nc2ncccn2c1-c1ccc(C(F)(F)F)cc1 | 4.66% (inactive)
Cc1ccc(Cn2cc(COC(=O)N(C)Cc3ccccc3)nn2)cc1 | 2.24% (inactive)
COc1cc(C(=O)Nn2c(O)c(C3=c4ccccc4=NC3=O)sc2=S)ccc1O | 40.2% (active)
CCCCNC(=O)C[C@H]1C[C@@]2(C(=O)OC)C(=C[C@H](COCc3ccccc3)O[C@@H]2C)N(Cc2ccc(Cl)cc2Cl)C1=O | 11.1% (inactive)
Cc1ccc(OC(=O)c2c(C)nn(-c3ccccc3)c2C)cc1 | 5.09% (inactive)
CCN(CC)C(=O)CC[C@H]1CC[C@]2(CCCN(Cc3ccc(Cl)cc3)C2)O1 | -1% (inactive)
C[C@H]1[C@H](NC(=O)c2cccc(N(C)C)c2)CC[C@@]23CCCN2C(=O)CCC[C@@H]13 | 0.13% (inactive)
Cc1ccc(-n2c(SCC(=O)Nc3ccc(S(=O)(=O)Nc4nccs4)cc3)nnc2-c2ccccn2)cc1 | -6.07% (inactive)
COC(=O)c1ccccc1SC1CC(=O)N(c2cccc(C)c2)C1=O (stereo not drawn) | -0.8% (inactive)
O=C1CCN(C(=S)NCCc2ccccc2)CC1 | 17.5% (active)
C#CCN([C@H](C(=O)OC)C(C)CC)S(=O)(=O)c1ccccc1Br (stereo partly drawn) | -0.84% (inactive)
Cc1nc2cc(NCc3cccs3)ccc2n1C | 82.8% (active)
N[C@@H](Cc1ccccc1)C(=O)N1CCC[C@@H]1C(=O)N1CCC2CCN(S(=O)(=O)c3ccccc3)CC21 (stereo partly drawn) | 1.02% (inactive)
CS(=O)(=O)N(CC(=O)Nc1ccc(F)cc1F)c1cccc([N+](=O)[O-])c1 | 5.36% (inactive)
O=C1C(=O)N(Cc2ccc(-c3ccsc3)cc2)c2ccc(OC(F)(F)F)cc21 | 4.4% (inactive)
Cc1nn(-c2ccccc2)c(C)c1NC(=O)COC(=O)c1cc(Cl)ccc1O | -4.36% (inactive)
Cc1nc(-c2ccc(Cl)cc2)sc1C1(C)CC(c2ccc(Br)cc2)=NO1 (stereo not drawn) | -4.52% (inactive)
